We go through 10 compounds from PubChem BioAssay (NCATS).

Several values for one entry are separate records, joined by “and”; a condition that tells them apart may be missing. Identical values can stand only once. Results filed as inconclusive are left out. Activity calls are given as the source filed them. Unless noted, the call rests on the fitted dose curve; in most records, active means well fitted curve in the direction sought with a large enough effect; inconclusive means small, poorly fitted or top-dose-only effect, or another doubt; inactive means no such curve, though single readings can be large; an effect the other way counts as inactive or inconclusive.

Assay [1] is described as follows: Cellular Toxicity (caspase-3) Hek293 (AID 664).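 Further: cells exposed to compound for 16 h at 37 °C before readout.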 The settings on record: HEK293 caspase-3 activation, DMSO = 0%, 100 µM tamoxifen = 100%; at 92.2 µM (top of the series). The essentials: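 qHTS, HEK293 (human embryonic kidney), 16 h cpd exposure in complete medium. Caspase-3/7 activation = luminescence increase; normalized to DMSO/100 uM tamoxifen; Hill-fit AC50.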

The nature of assay [2]: MultiTox-Fluor Cytotoxicity Assay - LYMP1-002 - Live Cells (AID 955).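 Further: cells exposed to compound for 16 hours; on the % scale 0 is the no-effect control and ±100 the full control effect.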 The method in brief: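 Cells were seeded at 2500 per well and incubated 5 hr. Compounds were then added for 16 hr at 37 C, followed by MultiTox-Fluor reagent for 60 min at room temperature and fluorescence reading of viable-cell protease signal.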
The nature of assay [3]: Cell Viability - LYMP2-013 (AID 970).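 Further: 0% = DMSO only and full inhibition = tetraoctylammonium bromide control; nearly all actives have a fitted effect of over 55% in size.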 The method in brief: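 Cytotoxicity is scored as a concentration-dependent drop in intracellular ATP in human lymphoblastoid cells after 24 hr compound exposure at 37 C. ATP is quantified by luciferase luminescence, and AC50 values come from Hill-equation modeling.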
The nature of assay [4]: Cell Viability - LYMP2-006 (AID 978). Further: on the % scale 0 is the no-effect control and ±100 the full control effect; nearly all actives have a fitted effect of over 60% in size. The essentials: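 Potency values are Hill-fit AC50s for decreases in intracellular ATP (CellTiter-Glo luminescence). LYMP2-006 lymphoblastoid cells, 2500 per well, were exposed to compound in complete culture medium for 24 hr at 37 C.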
A short description of assay [5]: Cell Viability - LYMP2-012 (AID 982).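 Further: cellular ATP by luciferase luminescence where a drop means cytotoxicity; cells exposed to compound for one day before reading; 0% = DMSO only and full loss = 92 µM tetraoctylammonium bromide; nearly all actives have a fitted effect of over 55% in size.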
Assay [6] is described as follows: Cell Viability - LYMP2-020 (AID 986).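 Further: plate controls were DMSO only for no effect and tetraoctylammonium bromide at 92 µM for full effect; nearly all actives have a fitted effect of over 55% in size.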 The method in brief: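 Seed 2500 cells per well and incubate 5 hr at 37 C. Add compounds at a concentration series and incubate 24 hr at 37 C. Add CellTiter-Glo, wait 30 min at RT, read luminescence, and fit a Hill curve for AC50.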
A short description of assay [7]: Cell Viability - LYMP1-002 - Assay at 40 hr (AID 994).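 Further: 0% = DMSO only and full inhibition = 92 µM tetraoctylammonium bromide; nearly all actives have a fitted effect of over 60% in size.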 The essentials:
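Cells are plated at 2500 per well and rested 5 hr at 37 C. Compounds are added and incubated 40 hr at 37 C. CellTiter-Glo reagent is added for 30 min at room temperature before luminescence is read.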

For assay [8], the target named is Estrogen receptor (Homo sapiens) (UniProt P03372). In words: qHTS assay for small molecule antagonists of estrogen receptor alpha signaling (AID 588513; active means well fitted curve in the direction sought with a large enough effect in the signal ratio, with a control signal flat, not every such curve was filed as active; the % refers to the signal ratio; further: on the % scale 0 is the no-effect control and ±100 the full control effect). The method in brief:
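Antagonist mode: inhibition of 0.5 nM 17-beta-estradiol-driven beta-lactamase reporter in HEK 293 ER-alpha-UAS-bla cells, 18 h at 37C, CCF4 readout after 2 h at RT. Normalised to estradiol and DMSO; titration fitted to Hill.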
Background: Quantitative high-throughput screening tests each substance at several concentrations.

Assay [9] shares this target. Kind of assay: qHTS assay for small molecule agonists of estrogen receptor alpha signaling (AID 588514; calls by dose curve;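 further: 0% = vehicle only and 100% = reference agonist; nearly all actives have a fitted effect of over 70% in size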). The essentials: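 Efficacy is expressed against 20 nM 17-beta-estradiol (100%) and DMSO basal (0%); EC50 from Hill equation. Assay: beta-lactamase reporter in ER-alpha-UAS-bla HEK 293 cells, 18 h compound incubation, CCF4 detection.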
Assay [10] concerns the target Glucocorticoid receptor (Homo sapiens) (UniProt P04150). In words: qHTS assay for small molecule antagonists of glucocorticoid receptor signaling (AID 588533; active means well fitted inhibition curve with a large enough effect in the signal ratio, with a control signal flat, not every such curve was filed as active; the % refers to the signal ratio;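 further: cells stimulated with 2 nM dexamethasone as agonist; on the % scale 0 is the no-effect control and ±100 the full control effect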). The essentials:
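Antagonist-mode qHTS: compound titrations added to GRE-bla HeLa cells, then dexamethasone 2 nM final; 18 h, 37 C. CCF4 FRET fluorescence normalized to dexamethasone and DMSO; IC50 from Hill fit.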

Assay [11] is described as follows: qHTS assay for small molecule antagonists of peroxisome proliferator-activated receptor delta signaling (AID 588535; active means well fitted inhibition curve with a large enough effect in the signal ratio, with a control signal flat, not every such curve was filed as active; the % refers to the signal ratio;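 on max response: cells co-treated with a PPAR-delta agonist as stimulator during compound exposure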). The settings on record: HEK293T PPARd-UAS-bla, beta-lactamase FRET ratio, 18 h; 460 nm channel. The method in brief: (§1)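 Titrations were run on PPAR-delta-UAS-bla HEK293T cells in charcoal/dextran-stripped serum, incubated 18 h at 37 C. CCF4 fluorescence (460/530 nm) after 2 h RT; Hill equation yields IC50 and maximal response.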

In assay [12] the target is Peroxisome proliferator-activated receptor delta (Homo sapiens) (UniProt Q03181). Described as above. The method in brief: as §1
Sequence of Peroxisome proliferator-activated receptor delta (Homo sapiens) (Q03181 whole entry, looked up): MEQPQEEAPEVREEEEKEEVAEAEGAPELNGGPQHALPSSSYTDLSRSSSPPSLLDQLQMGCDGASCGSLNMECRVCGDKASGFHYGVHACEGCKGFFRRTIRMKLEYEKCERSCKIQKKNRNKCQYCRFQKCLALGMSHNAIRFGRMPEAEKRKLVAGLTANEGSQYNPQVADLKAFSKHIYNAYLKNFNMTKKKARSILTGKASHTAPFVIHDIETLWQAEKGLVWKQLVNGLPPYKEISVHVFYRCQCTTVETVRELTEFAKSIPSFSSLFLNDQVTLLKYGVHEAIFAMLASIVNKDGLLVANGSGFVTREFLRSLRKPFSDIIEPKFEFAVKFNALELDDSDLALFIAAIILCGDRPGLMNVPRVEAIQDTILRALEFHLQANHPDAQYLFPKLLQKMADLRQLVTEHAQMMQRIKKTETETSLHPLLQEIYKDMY
The target of assay [13] is Peroxisome proliferator-activated receptor gamma (Homo sapiens) (UniProt P37231). In words: qHTS assay for small molecule agonists of peroxisome proliferator-activated receptor gamma signaling (AID 588536; active means well fitted curve in the direction sought with a large enough effect in the signal ratio, with a control signal flat, not every such curve was filed as active; the % refers to the signal ratio;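 further: 0% = DMSO basal wells and 100% = rosiglitazone at 2 µM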). The essentials:
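Cells were plated and held 6–6.5 h at 37 C, then compounds were added as a titration series. After a further 16 h, CCF4 dye was loaded for 2 h at room temperature and emission at 460/530 nm recorded.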

Assay [14] can be described thus: Cell Viability - LYMP1-002 - Assay at 16 hr (AID 948).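 Further: 0% = DMSO alone and full effect = 92 µM tetraoctylammonium bromide.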 The essentials:
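ATP luminescence (CellTiter-Glo) was measured after 16 hr compound exposure at 37 C of 2500 lymphoblastoid LYMP1-002 cells per well. Concentration-response curves were fitted with the Hill equation to give AC50.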

Assay [15] is described as follows: Cell Viability - LYMP2-005 (AID 967).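 Further: plate controls were DMSO only for no effect and 92 µM tetraoctylammonium bromide control for full effect.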 The essentials: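 LYMP2-005 human lymphoblastoid cells (2500/well) were treated with compounds for 24 h at 37 C. Intracellular ATP was then measured by CellTiter-Glo luminescence after 30 min at room temperature. AC50 values came from Hill-equation fits of qHTS concentration-response data.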
Assay [16] in a line: qHTS assay for cell viability of HEK293 cells (AID 743288). Further: on the % scale 0 is the no-effect control and ±100 the full control effect; nearly all actives have a fitted effect of over 50% in size. The settings on record: ATP luminescence (CellTiter-Glo), 18 h; max response: stronger effect = lower value. The method in brief:
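Readout is luciferase-coupled ATP content (CellTiter-Glo luminescence, 30 min room temperature) as a measure of metabolically competent cells. Parental HEK293 cells were plated 5 h or more before compound addition, then treated 18 h at 37 C.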

In assay [17] the target is Mitogen-activated protein kinase 10 (Mus musculus) (UniProt Q61831). Kind of assay: JNK3 AlphaScreen Assay (AID 530; active means well fitted curve in either direction with a large enough effect, not every such curve was filed as active;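 further: kinase came from lysate of stimulated human HepG2 cells; signal reports phosphorylation of biotinylated GST-cJun 1-79 at Ser73 with 10 µM ATP; on the % scale 0 is the no-effect control and ±100 the full control effect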). The method in brief: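 qHTS titrations with 15 min compound pre-incubation before adding ATP (10 uM final). Read-out: AlphaScreen of Ser73-phosphorylated biotin-GST-cJun using HepG2 lysate JNK3 activated by IL-1β and TNFα.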
(Bead proximity is the source of the signal in Alpha formats.)

A short description of assay [18]: Cell Viability - LYMP2-007 (AID 979).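 Further: cells exposed to compound for 24 h before reading; 0% = DMSO only and the negative end = 92 µM tetraoctylammonium bromide; nearly all actives have a fitted effect of over 60% in size.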 The essentials:
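Cells are seeded at 2500 per well and rested 5 hr. Compounds are then added over a concentration series for 24 hr at 37 C. CellTiter-Glo is added for 30 min at room temperature before luminescence reading.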

Assay [19] concerns the target Peroxisome proliferator-activated receptor gamma (Homo sapiens) (UniProt P37231). Kind of assay: qHTS assay for small molecule antagonists of peroxisome proliferator-activated receptor gamma signaling (AID 588537; active means well fitted inhibition curve with a large enough effect in the signal ratio, with a control signal flat, not every such curve was filed as active; the % refers to the signal ratio;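 further: reporter cells co-stimulated with 50 nM rosiglitazone agonist during compound treatment; % of control where 0% means no effect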). The method in brief: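 Antagonist-mode β-lactamase reporter screen run as a titration series. HEK293 PPARγ-UAS-bla cells are stimulated with rosiglitazone (50 nM final) for 16 h, then CCF4 is read at 460/530 nm. Data are scaled between DMSO and rosiglitazone and fitted to the Hill equation.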

Assay [20] can be described thus: qHTS assay to identify small molecules that stimulate interleukin-8 (IL-8) secretion (AID 651758; active means well fitted activation curve with a large enough effect in the signal ratio; the % refers to the signal ratio; further: 0% is about no effect). The essentials:
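Secreted IL-8 measured homogeneously by TR-FRET (two labelled anti-IL-8 antibodies, 1-3 h at room temperature) after a 16 h, 37 C compound treatment of THP-1 cells at 2000 cells/well.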

Sequence of Peroxisome proliferator-activated receptor gamma (Homo sapiens) (P37231 whole entry, looked up): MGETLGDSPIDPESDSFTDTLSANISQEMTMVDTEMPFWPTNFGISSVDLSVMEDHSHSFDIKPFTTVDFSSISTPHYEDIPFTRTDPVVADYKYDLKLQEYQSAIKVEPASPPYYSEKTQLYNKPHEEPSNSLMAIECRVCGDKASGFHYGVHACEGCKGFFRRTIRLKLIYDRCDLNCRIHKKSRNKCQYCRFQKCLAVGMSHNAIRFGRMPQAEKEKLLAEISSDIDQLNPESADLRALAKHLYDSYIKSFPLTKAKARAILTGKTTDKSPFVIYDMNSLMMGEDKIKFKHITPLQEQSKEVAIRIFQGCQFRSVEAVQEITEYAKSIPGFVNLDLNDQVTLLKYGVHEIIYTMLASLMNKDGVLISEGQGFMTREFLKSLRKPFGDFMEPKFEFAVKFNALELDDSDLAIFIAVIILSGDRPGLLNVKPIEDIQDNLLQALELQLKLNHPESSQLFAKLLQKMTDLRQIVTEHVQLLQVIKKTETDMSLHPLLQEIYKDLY
Sequence of Estrogen receptor (Homo sapiens) (P03372 whole entry, looked up): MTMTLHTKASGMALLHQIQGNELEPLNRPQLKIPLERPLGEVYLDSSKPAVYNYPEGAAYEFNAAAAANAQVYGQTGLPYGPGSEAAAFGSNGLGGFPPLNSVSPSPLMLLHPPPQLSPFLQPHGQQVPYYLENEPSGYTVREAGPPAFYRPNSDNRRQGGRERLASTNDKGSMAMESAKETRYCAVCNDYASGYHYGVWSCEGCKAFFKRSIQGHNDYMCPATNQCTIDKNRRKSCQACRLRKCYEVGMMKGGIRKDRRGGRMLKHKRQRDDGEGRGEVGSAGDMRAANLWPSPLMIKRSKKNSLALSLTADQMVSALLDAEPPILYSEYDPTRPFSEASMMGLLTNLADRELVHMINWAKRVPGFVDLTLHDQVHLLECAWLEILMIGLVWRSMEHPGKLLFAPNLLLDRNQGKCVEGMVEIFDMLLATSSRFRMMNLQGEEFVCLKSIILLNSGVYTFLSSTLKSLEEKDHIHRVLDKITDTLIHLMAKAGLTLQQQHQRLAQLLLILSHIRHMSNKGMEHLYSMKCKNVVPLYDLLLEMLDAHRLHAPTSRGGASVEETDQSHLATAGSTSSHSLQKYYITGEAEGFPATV
Sequence of Glucocorticoid receptor (Homo sapiens) (P04150 whole entry, looked up): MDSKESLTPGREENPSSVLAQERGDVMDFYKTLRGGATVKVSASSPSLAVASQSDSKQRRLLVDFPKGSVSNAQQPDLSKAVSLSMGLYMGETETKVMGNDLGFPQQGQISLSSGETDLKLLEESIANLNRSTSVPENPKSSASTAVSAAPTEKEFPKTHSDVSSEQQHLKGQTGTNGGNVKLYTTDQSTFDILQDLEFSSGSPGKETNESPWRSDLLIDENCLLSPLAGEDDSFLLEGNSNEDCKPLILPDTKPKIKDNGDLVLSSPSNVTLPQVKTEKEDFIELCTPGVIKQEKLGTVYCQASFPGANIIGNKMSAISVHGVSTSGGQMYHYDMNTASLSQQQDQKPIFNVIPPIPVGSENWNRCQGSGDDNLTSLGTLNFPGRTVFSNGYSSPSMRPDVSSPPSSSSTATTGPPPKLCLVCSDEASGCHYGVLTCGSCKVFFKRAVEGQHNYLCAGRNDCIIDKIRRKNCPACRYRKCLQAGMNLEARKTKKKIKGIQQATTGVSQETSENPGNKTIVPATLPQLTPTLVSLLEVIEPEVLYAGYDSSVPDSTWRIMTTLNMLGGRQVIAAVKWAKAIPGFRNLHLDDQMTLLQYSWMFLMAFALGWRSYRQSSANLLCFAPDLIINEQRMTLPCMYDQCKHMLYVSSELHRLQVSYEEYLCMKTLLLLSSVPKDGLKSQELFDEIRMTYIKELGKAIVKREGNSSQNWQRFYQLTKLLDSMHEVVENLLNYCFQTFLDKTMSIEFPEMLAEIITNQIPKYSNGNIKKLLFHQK

Regarding `O=[N+]([O-])c1cccc(I)c1`, the caspase-3 activation in [1] is -1.61% (inactive). Moreover, the call in [2], in [8], in [12] and in [13] was inactive. Further, the Potency result in assay [3], in [4], in [5], in [6], in [7] and in assay [9] was “inactive” throughout. In addition, in assay [10], the Potency entry is “inactive”. In addition, in assay [11], the max response worked out at 12.5%.
As to `O=c1[nH]ncc2ccccc12`, the Potency entry in assay [14], in assay [15], in [4], in assay [7], in [9] and in assay [10] was “inactive” in each case. In addition, in assay [8], the outcome was inactive. Besides, the max response in assay [16] is 0.756% (inactive).
Consider `COc1ccc([N+](=O)[O-])cc1N`, for which the Potency result in assay [17], in assay [3], in assay [4], in assay [18], in assay [6] and in assay [7] was “inactive” in each case. For the same compound, the Potency result in [9] and in [10] was “inactive” throughout. For the same compound, the caspase-3 activation in assay [1] was -2.76% (inactive). In addition, the result in assay [2], in assay [8], in [12] and in [13] was inactive. Besides, the max response in [11] is 74.5% and 5.37%; in assay [16], -2.82% (inactive) and -3.03% (inactive).
In the case of `COc1ccc(C(=O)Nc2ccccc2)cc1[N+](=O)[O-]`, the Potency entry in assay [17], in assay [14], in assay [15], in assay [3], in [18] and in assay [7] was “inactive” in each case. Besides, the Potency entry in assay [10] and in assay [19] was “inactive” throughout. Further, in [1], the caspase-3 activation was -1.89% (inactive). The compound was classed as inactive in assay [2], in [8] and in assay [13]. In addition, in assay [16], the max response is -5.07% (inactive).
`CC(=O)OC1CC(C)OC(C)O1` (stereo not drawn): the Potency result in [17], in assay [3], in assay [4], in [18], in [5] and in [6] was “inactive” each time. For the same compound, the Potency entry in [7], in assay [10] and in assay [19] was “inactive” each time. For the same compound, the caspase-3 activation in assay [1] is 2.93% (inactive). Moreover, the max response in assay [11] is -8.33% and -2.28%. Also, in assay [12], the compound was classed as inactive.
As to `C/C(Cl)=C/CCl`, the caspase-3 activation in assay [1] is -0.884% (inactive). Moreover, the compound was called inactive in assay [2], in [8], in [12] and in assay [13]. Besides, the Potency entry in assay [15], in assay [4], in assay [5], in assay [7], in [9] and in assay [19] was “inactive” in each case. In addition, the max response was 5.39% in [11] and -11.4% (inactive) in assay [16].
Regarding `OCC(CBr)(CBr)CBr`, the Potency result in assay [17], in assay [14], in assay [3], in assay [18], in assay [5] and in assay [6] was “inactive” throughout. Also, the Potency entry in assay [7], in assay [9] and in assay [19] was “inactive” throughout. Also, the compound was classed as inactive in assay [2], in [8] and in [12]. Besides, the values for the max response in assay [11] and in [16] were 9.08% and -19.9% (inactive), respectively.
`OC1CCCCC1`: in assay [1], the caspase-3 activation was -0.682% (inactive). Further, the result in [2], in assay [8] and in assay [12] was inactive. Besides, the Potency result in assay [15], in assay [3], in assay [18], in [6], in assay [9] and in assay [19] was “inactive” throughout. In assay [20], the Potency entry was “inactive”. Besides, the max response in [11] is 23.6%.
As to `COc1cc(-c2ccc(N=C=O)c(OC)c2)ccc1N=C=O`, the Potency result in assay [17], in assay [14], in assay [15] and in assay [3] was “inactive” in each case. In addition, the caspase-3 activation in assay [1] was 2.71% (inactive). The outcome in [2] was inactive.
On to `CC(C)S`, for which the caspase-3 activation in assay [1] is 0.604% (inactive). Also, the result in assay [2], in [8] and in [12] was inactive. The Potency entry in [15], in assay [3], in assay [18], in assay [9], in assay [10] and in [19] was “inactive” in each case. For the same compound, the max response in assay [11] was -7.04%; in assay [16], -8.12% (inactive).
